Out of some 2,300 compounds screened, about 350 (15%) were called active. No rule for the calls is given here. Only a sample is shown. A call without a number means that no potency is given here. Potency and affinity values are given separately.
Assay: HepG2 cell cytotoxicity, dose response, cytotoxicity control for non-replicating M. tuberculosis project (AID 489018);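 also: HepG2 human liver cells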
Settings: series mostly up to 20 µM

Row | SMILES | outcome
1 | OCC1(CCOc2ccccc2)CCN(Cc2cc(Cl)ccc2O)CC1 | inactive
2 | COc1ccc(C2(O)CCN(CCCCOc3ccccc3)CC2)cc1 | inactive
3 | Clc1cccc(OCCN2CCN(CCOc3cccc(Cl)c3)CC2)c1 | inactive
4 | CC(C)Cn1c(N)c(C(=O)COC(=O)c2cnc(Cl)c(Cl)c2)c(=O)n(C)c1=O | inactive
5 | O=C(Oc1cccnc1)c1ccc(Cl)c(Cl)c1 | inactive
6 | CC(=O)c1ccc(-n2cc(-c3ccc(C(C)(C)C)cc3)[n+]3c2SCCC3)cc1 | inactive
7 | Cn1c(=O)c(Oc2ccc(F)cc2)c(O)c2ccccc21 | inactive
8 | O=C(Nc1nccs1)c1ccc(COc2ccc(Cl)cc2)o1 | inactive
9 | COc1cccc(COC(=O)CCNC(=O)c2ccc(Cl)cc2)c1OC | inactive
10 | O=C(Oc1ccccc1)c1ccc(COC(=O)c2cnccn2)cc1 | inactive
11 | CCCC(=O)N1CCC(Cc2ccccc2)CC1 | inactive
12 | NC1=NC[C@H](Cc2ccccc2)N1CCCCC1CCCCC1 | inactive
13 | Cc1ccc(NC(C)C(=O)N/N=C/c2ccc([N+](=O)[O-])s2)cc1 (configuration not stated) | inactive
14 | CC(NC(=O)OCc1ccccc1)c1ccccc1 (configuration not stated) | inactive
15 | CC(CN1CCOCC1)OC(=O)c1ccc2c(c1)OCCO2 (configuration not stated) | inactive
16 | CCOc1ccc(C(=O)CCN2CCCCCC2)cc1 | inactive
17 | CC(CN1CCOCC1)OC(=O)c1ccc(Br)cc1 (configuration not stated) | inactive
18 | COc1ccc(C(=O)CCN2CCCCCC2)cc1 | inactive
19 | COc1ccc2cc(C(=O)C3CCCN(Cc4ccccn4)C3)ccc2c1 (configuration not stated) | inactive
20 | CC(C)COc1ccc(C(=O)CCN2CCCCC2)cc1 | inactive
21 | Cc1ccc(NC(CC(=O)c2ccccc2)C(=O)O)cc1Cl (configuration not stated) | inactive
22 | CC(=O)c1cc2c(ccc3ccccc32)oc1=O | inactive
23 | Cc1c([N+](=O)[O-])cnc(Sc2ccccc2)c1[N+](=O)[O-] | inactive
24 | O=C(C/C=N\OCc1ccc([N+](=O)[O-])cc1)Nc1ccccc1 | inactive
25 | Cc1nnc(N/N=C/c2cccc(OCc3ccc(Cl)c(Cl)c3)c2)n1N | inactive
26 | O=C(CN1CCC(NC(=O)c2cccc(F)c2)CC1)Nc1ccc(Br)cc1 | inactive

Row | SMILES | outcome
27 | COc1cccc(NC(=O)c2cnc(SC)nc2)c1 | inactive
28 | CCOC(=O)c1c(C)nc2c3ccccc3ccn12 | inactive
29 | COC(=O)c1ccc(N2CCN(CCNC(=O)Nc3ccc(OC)cc3)CC2)cc1 | inactive
30 | COC(=O)COc1ccc2c(=O)c(Oc3ccccc3)c(C)oc2c1 | inactive
31 | O=C(CCN1CCCCCC1)c1ccccc1 | inactive
32 | O=C(CCSc1ccccc1)N1CCCC1 | inactive
33 | O=C(Nc1nc(-c2cc(F)ccc2F)cs1)c1ccccn1 | inactive
34 | Cc1ccc2nc(NC(=O)c3ccccn3)sc2c1 | inactive
35 | Cc1cnc(NC(=O)c2ccccn2)s1 | inactive
36 | O=C(Nc1nccs1)c1ccccn1 | inactive
37 | CC1=C(/C=C/C(C)=N\NC(=O)c2ccncc2)C(C)(C)CCC1 | inactive
38 | O=C(COC(=O)COc1ccc(Nc2ccccc2)cc1)NCc1ccco1 | inactive
39 | O=C(COc1ccccc1)Nc1nnc(-c2ccc(Cl)cc2)o1 | inactive
40 | CC(C)Cc1cc(C(=O)Nc2ccc(F)cc2F)no1 | inactive
41 | O=C(Nc1c(F)cc(F)cc1Br)c1cc(-c2ccccc2)on1 | inactive
42 | O=C(N/N=C\c1ccc([N+](=O)[O-])s1)C1COc2ccccc2O1 (configuration not stated) | inactive
43 | CCn1ccc(C(=O)Nc2cccc(Cl)c2)n1 | inactive
44 | O=C(CCSc1nnc(-c2ccncc2)o1)Nc1cccc(Cl)c1 | inactive
45 | Cc1noc2ncnc(Sc3ccc(Br)cc3)c12 | inactive
46 | O=c1cc(-c2ccccc2Cl)oc2c([N+](=O)[O-])c(O)cc(O)c12 | inactive
47 | O=C1C=C(Nc2ccc(F)cc2)c2ccccc2C1=O | inactive
48 | CCOC(=O)c1ccc(NC2=CC(=O)C(=O)c3ccccc32)cc1 | inactive
49 | CCN(CC)S(=O)(=O)c1ccc(C(=O)OCn2nnc3ccccc3c2=O)cc1 | inactive
50 | O=c1cc(-c2ccccc2Cl)oc2ccc([N+](=O)[O-])c(O)c12 | inactive
51 | CCC/C(=N\NC(=O)c1ccco1)c1ccc(Cl)s1 | inactive
52 | CCCc1cc(C(=O)Nc2ccccc2SC)no1 | inactive

Row | SMILES | outcome
53 | Cc1ccc(C(=O)N/N=C\c2ccc([N+](=O)[O-])s2)cn1 | inactive
54 | Cc1cc(C(=O)N/N=C/c2ccc([N+](=O)[O-])s2)n[nH]1 | inactive
55 | Cc1cc(C)n(CC(=O)N/N=C/c2ccc([N+](=O)[O-])s2)n1 | inactive
56 | O=c1oc(/C=C/c2ccc([N+](=O)[O-])s2)nc2ccccc12 | inactive
57 | CCOC(=O)c1cc(-c2csc(COc3ccccc3)n2)on1 | inactive
58 | O=C(N/N=C\C=C\c1ccco1)c1cncc(Br)c1 | inactive
59 | CS(=O)(=O)Nc1cccc2cccnc12 | inactive
60 | Cc1cc(C)n2nc(S(=O)(=O)Nc3c(Cl)cccc3Cl)nc2n1 | inactive
61 | O=C(OCc1nnc(-c2ccccc2)o1)c1cc([N+](=O)[O-])ccc1Cl | inactive
62 | O=c1c2cc(Cl)ccc2nc(-c2ccccc2Cl)n1O | inactive
63 | CCOC(=O)c1ccc(COC(=O)c2ccc(-c3nnc(-c4ccccc4)o3)cc2)o1 | inactive
64 | Cc1cc(OCCCCn2ccnc2)cc(C)c1Cl | inactive
65 | O=C(c1ccc([N+](=O)[O-])cc1[N+](=O)[O-])N1CCc2ccccc21 | inactive
66 | Cc1ccc(S(=O)(=O)CCC(=O)Nc2nc(-c3ccncc3)cs2)cc1 | inactive
67 | CC(/C=C/c1ccccc1F)=N\NC(=O)c1ccccc1 | inactive
68 | O=S1(=O)C=C(Sc2nc3cc(Cl)ccc3o2)c2ccccc21 | inactive
69 | O=C1c2ccccc2CC1Sc1nnc(-c2ccncc2)o1 (configuration not stated) | inactive
70 | O=C(O)c1[nH]c(=O)[nH]c(=O)c1F | inactive
71 | CC1=NN(c2ccccc2)C(=O)C1C(=O)c1ccccc1 (configuration not stated) | inactive
72 | Nc1nc2ccccc2n1C(=O)c1ccc(F)cc1 | inactive
73 | CCC(=O)Nc1nc2ccccc2n1Cc1ccccc1 | inactive
74 | O=C(COc1ccccc1)NCCSCc1ccc(Cl)cc1 | inactive
75 | C=CCc1ccc(OCC(O)CN2CCN(Cc3ccc(Cl)cc3)CC2)c(OC)c1 (configuration not stated) | inactive
76 | OC(COc1ccccc1Cl)CN1CCN(CC(O)COc2ccccc2Cl)CC1 (configuration not stated) | inactive
77 | O=C(Nc1ncc([N+](=O)[O-])s1)c1ccc2c(c1)OCO2 | inactive
